Assay results from ChEMBL document CHEMBL2218924, “A broad activity screen in support of a chemogenomic map for kinase signalling research and drug discovery” (Biochem J, 2013).

Assays:
[1] = biological target: T1, Protein kinase C zeta type (Homo sapiens) (UniProt Q05513); conditions: at 1 µM
T1 sequence (whole entry): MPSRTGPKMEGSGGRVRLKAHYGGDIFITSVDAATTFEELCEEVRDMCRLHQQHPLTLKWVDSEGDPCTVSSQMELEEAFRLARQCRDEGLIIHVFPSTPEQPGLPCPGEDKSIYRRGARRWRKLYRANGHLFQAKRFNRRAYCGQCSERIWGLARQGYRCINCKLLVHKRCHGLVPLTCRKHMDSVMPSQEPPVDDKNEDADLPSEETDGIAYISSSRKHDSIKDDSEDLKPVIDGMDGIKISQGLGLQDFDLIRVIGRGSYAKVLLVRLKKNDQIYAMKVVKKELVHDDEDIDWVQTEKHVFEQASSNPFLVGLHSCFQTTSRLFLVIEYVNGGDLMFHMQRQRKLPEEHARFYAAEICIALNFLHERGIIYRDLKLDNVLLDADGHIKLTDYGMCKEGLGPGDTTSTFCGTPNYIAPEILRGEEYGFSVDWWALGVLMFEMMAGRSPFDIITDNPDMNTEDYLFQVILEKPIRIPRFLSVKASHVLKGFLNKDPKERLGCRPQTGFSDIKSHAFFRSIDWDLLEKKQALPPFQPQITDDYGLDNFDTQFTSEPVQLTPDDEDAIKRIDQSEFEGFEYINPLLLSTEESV

[2] = biological target: T2, Mitogen-activated protein kinase kinase kinase 5 (Homo sapiens) (UniProt Q99683); conditions: at 10 µM
T2 sequence (whole entry): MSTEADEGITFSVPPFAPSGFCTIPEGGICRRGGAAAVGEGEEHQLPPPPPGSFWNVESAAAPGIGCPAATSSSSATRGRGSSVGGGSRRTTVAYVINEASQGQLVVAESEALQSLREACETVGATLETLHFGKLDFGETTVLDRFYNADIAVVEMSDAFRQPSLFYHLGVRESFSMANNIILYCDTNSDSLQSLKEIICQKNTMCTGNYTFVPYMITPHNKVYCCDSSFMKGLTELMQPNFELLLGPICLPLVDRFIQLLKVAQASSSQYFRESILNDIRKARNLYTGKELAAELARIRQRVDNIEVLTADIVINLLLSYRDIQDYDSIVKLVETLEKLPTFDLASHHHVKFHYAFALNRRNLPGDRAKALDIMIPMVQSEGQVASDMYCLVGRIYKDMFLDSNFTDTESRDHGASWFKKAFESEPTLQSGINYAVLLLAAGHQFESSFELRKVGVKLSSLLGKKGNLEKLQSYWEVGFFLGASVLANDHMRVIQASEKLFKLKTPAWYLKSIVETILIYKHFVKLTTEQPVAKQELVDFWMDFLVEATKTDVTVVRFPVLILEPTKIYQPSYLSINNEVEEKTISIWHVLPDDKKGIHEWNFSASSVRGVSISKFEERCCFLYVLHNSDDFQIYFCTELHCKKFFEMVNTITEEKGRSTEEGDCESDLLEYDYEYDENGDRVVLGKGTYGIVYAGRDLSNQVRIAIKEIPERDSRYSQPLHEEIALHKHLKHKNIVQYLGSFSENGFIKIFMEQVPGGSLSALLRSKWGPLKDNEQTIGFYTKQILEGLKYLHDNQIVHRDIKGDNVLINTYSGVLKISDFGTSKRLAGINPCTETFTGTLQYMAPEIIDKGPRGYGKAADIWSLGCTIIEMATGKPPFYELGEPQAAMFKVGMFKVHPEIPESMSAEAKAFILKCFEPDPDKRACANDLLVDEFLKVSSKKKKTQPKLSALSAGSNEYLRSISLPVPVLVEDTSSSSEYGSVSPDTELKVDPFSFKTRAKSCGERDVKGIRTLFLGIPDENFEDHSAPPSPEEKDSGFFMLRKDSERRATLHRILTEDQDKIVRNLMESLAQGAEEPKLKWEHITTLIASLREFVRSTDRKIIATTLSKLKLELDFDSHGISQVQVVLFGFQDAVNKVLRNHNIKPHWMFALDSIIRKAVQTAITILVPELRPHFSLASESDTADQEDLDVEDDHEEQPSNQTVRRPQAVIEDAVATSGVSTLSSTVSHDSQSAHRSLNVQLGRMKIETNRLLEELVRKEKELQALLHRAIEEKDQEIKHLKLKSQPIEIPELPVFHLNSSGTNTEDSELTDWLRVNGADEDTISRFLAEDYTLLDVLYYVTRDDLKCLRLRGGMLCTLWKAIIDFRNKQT

[3] = biological target: Tyrosine-protein kinase ABL1 (Homo sapiens) (UniProt P00519); conditions: at 1 µM
Sequence of Tyrosine-protein kinase ABL1 (Homo sapiens) (P00519 whole entry): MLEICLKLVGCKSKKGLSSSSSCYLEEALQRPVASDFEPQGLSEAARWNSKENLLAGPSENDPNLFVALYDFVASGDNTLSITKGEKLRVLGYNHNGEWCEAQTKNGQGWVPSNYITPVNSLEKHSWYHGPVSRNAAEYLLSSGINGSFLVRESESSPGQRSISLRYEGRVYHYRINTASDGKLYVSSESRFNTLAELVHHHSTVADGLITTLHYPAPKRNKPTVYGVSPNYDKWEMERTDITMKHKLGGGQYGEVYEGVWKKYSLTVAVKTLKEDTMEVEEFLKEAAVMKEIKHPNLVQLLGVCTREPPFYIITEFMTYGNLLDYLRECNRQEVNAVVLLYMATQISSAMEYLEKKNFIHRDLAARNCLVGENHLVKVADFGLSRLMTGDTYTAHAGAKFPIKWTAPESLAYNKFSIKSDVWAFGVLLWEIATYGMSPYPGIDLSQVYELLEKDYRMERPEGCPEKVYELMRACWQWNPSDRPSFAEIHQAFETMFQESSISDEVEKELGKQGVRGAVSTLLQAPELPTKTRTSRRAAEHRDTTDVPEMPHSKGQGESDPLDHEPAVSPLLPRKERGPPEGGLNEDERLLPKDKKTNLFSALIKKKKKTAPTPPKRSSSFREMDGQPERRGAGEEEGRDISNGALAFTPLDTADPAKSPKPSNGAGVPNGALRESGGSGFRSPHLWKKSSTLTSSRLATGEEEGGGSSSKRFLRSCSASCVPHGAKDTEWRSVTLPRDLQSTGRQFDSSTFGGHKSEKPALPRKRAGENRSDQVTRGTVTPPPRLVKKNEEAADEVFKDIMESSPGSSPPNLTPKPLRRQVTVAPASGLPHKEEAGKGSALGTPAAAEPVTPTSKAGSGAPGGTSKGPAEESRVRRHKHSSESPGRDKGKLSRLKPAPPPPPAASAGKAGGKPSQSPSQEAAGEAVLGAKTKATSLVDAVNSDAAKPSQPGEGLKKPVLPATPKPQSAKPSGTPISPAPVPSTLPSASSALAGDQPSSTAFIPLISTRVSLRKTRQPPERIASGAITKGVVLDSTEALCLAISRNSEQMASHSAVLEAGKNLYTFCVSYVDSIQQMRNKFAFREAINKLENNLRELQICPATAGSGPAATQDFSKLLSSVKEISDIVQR

[4] = biological target: Tyrosine-protein kinase ABL1 (Homo sapiens) (UniProt P00519); conditions: at 10 µM
[5] = biological target: Tyrosine-protein kinase ABL2 (Homo sapiens) (UniProt P42684); conditions: at 1 µM
Sequence of Tyrosine-protein kinase ABL2 (Homo sapiens) (P42684 whole entry): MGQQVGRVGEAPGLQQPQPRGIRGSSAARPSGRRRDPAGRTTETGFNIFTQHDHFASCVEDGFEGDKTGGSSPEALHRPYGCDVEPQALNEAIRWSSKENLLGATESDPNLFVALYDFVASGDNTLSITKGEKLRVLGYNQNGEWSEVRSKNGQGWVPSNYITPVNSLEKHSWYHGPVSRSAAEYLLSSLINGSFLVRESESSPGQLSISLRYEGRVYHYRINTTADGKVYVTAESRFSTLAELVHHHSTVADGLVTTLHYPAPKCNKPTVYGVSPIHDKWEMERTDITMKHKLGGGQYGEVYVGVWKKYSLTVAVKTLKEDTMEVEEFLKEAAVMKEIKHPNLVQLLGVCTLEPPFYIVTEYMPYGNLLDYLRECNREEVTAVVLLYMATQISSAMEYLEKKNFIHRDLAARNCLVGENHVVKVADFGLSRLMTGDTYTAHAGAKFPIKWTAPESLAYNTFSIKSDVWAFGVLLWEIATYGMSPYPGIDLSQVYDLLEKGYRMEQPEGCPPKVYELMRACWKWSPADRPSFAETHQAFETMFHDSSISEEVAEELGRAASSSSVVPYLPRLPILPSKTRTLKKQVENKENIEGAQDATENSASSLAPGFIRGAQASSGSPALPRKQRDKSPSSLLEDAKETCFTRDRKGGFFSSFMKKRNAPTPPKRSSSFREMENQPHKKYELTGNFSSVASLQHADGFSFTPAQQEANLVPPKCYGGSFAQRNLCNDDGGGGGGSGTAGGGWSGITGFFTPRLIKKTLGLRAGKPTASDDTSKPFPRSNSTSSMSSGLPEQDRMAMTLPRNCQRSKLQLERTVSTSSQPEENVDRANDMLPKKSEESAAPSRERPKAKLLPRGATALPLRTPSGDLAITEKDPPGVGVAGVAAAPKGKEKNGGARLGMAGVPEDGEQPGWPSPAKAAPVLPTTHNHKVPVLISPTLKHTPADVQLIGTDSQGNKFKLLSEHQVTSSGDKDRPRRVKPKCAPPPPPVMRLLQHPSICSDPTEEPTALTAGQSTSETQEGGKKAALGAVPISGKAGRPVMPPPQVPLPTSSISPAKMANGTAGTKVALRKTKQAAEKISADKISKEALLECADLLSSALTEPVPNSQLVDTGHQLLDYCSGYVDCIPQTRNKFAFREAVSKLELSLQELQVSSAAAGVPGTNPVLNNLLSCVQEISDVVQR

[6] = biological target: Tyrosine-protein kinase ABL2 (Homo sapiens) (UniProt P42684); conditions: at 10 µM
[7] = biological target: T3, Aurora kinase A (Homo sapiens) (UniProt O14965); conditions: at 10 µM
T3 sequence (whole entry): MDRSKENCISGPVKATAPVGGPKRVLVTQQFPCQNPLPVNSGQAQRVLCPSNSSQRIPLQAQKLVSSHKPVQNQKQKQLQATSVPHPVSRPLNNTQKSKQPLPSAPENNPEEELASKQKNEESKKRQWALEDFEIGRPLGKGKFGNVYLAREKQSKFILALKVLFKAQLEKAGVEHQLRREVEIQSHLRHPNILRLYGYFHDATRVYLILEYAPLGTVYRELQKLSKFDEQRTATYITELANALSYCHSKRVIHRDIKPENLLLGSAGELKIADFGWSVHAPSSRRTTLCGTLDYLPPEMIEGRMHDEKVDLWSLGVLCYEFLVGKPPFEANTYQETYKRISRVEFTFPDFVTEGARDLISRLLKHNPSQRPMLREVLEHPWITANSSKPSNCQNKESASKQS

[8] = biological target: Aurora kinase B (Homo sapiens) (UniProt Q96GD4); conditions: at 1 µM
[9] = biological target: Aurora kinase B (Homo sapiens) (UniProt Q96GD4); conditions: at 10 µM
[10] = biological target: T4, Aurora kinase C (Homo sapiens) (UniProt Q9UQB9); conditions: at 1 µM
T4 sequence (whole entry): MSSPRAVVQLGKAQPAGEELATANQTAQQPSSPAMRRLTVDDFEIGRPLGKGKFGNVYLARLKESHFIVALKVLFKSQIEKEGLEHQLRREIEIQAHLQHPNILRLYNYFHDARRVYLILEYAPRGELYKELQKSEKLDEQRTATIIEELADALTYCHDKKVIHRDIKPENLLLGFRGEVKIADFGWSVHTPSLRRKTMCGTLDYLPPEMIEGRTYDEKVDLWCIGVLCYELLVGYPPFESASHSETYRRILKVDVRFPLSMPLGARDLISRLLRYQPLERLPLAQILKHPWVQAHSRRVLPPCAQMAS

[11] = biological target: T4, Aurora kinase C (Homo sapiens); conditions: at 10 µM
[12] = biological target: Tyrosine-protein kinase receptor UFO (Homo sapiens) (UniProt P30530); conditions: at 1 µM
Sequence of Tyrosine-protein kinase receptor UFO (Homo sapiens) (P30530 whole entry): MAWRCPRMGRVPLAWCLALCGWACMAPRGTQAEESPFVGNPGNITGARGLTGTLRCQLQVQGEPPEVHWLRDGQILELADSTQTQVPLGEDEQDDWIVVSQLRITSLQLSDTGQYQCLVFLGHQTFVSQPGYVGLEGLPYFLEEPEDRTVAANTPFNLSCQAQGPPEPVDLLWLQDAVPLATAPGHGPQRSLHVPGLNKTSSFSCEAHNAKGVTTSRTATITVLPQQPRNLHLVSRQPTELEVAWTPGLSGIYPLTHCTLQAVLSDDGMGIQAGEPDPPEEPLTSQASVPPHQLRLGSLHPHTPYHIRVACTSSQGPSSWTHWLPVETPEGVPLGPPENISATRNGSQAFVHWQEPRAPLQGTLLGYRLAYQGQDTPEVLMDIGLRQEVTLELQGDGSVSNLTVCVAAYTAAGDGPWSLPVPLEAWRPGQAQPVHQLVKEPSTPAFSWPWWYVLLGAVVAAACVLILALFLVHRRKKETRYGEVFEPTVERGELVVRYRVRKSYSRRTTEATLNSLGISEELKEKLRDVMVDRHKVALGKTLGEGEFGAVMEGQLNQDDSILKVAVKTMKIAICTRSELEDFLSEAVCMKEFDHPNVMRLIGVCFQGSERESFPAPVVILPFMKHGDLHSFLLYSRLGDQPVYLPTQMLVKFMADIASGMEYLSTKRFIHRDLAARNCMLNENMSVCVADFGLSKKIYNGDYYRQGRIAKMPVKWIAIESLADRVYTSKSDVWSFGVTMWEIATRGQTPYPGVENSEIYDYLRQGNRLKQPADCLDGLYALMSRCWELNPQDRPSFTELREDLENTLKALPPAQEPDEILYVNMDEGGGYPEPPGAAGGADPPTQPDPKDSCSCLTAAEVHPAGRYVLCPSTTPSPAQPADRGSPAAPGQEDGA

[13] = biological target: Tyrosine-protein kinase receptor UFO (Homo sapiens) (UniProt P30530); conditions: at 10 µM
[14] = biological target: Protein-tyrosine kinase 6 (Homo sapiens) (UniProt Q13882); conditions: at 10 µM
Sequence of Protein-tyrosine kinase 6 (Homo sapiens) (Q13882 whole entry, looked up): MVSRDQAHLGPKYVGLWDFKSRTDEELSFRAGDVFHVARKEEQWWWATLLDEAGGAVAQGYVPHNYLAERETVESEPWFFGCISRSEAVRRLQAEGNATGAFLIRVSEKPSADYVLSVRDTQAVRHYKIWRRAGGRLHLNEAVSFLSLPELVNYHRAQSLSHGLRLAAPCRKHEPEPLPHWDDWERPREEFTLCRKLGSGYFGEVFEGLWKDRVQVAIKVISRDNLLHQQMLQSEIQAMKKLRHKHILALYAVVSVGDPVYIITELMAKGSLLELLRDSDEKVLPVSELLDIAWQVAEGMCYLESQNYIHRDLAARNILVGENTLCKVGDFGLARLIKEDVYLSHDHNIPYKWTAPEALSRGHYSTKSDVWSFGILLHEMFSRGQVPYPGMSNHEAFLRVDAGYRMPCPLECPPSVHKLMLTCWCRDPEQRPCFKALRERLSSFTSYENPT

[15] = biological target: Tyrosine-protein kinase BTK (Homo sapiens) (UniProt Q06187); conditions: at 1 µM
Sequence of Tyrosine-protein kinase BTK (Homo sapiens) (Q06187 whole entry): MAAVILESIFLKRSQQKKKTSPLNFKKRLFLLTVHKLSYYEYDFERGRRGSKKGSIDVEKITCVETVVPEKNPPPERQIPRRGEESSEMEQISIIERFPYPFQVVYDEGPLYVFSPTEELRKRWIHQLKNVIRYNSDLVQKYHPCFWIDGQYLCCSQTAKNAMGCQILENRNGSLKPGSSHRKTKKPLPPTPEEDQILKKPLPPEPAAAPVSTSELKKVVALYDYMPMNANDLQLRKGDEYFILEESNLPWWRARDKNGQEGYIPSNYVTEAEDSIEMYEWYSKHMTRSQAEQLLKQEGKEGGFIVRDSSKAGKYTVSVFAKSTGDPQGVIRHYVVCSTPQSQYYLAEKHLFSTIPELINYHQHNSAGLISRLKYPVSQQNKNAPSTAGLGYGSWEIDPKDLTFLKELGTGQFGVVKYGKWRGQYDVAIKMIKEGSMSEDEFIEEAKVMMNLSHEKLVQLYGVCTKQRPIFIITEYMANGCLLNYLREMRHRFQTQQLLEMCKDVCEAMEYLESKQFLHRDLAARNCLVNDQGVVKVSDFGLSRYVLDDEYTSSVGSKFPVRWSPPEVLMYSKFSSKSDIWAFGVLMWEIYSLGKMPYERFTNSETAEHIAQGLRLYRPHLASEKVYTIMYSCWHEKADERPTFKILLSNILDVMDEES

[16] = biological target: Tyrosine-protein kinase BTK (Homo sapiens) (UniProt Q06187); conditions: at 10 µM
[17] = biological target: Tyrosine-protein kinase Blk (Homo sapiens) (UniProt P51451); conditions: at 1 µM
Sequence of Tyrosine-protein kinase Blk (Homo sapiens) (P51451 2-505 limits assumed): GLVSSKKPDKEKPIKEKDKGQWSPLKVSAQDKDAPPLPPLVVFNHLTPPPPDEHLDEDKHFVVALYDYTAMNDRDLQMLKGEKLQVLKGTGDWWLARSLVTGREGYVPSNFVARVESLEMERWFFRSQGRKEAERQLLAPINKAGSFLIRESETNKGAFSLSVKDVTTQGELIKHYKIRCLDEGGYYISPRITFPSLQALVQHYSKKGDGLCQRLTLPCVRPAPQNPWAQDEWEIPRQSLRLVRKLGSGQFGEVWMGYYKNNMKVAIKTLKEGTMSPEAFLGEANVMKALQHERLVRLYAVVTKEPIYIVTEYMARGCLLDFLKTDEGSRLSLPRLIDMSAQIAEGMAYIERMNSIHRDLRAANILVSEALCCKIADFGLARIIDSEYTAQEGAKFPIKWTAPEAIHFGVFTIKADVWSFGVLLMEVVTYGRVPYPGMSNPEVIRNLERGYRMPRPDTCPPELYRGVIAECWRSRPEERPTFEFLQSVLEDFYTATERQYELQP

[18] = biological target: Tyrosine-protein kinase Blk (Homo sapiens) (UniProt P51451); conditions: at 10 µM
[19] = biological target: T3, Aurora kinase A (Homo sapiens); conditions: at 1 µM
[20] = biological target: Protein-tyrosine kinase 6 (Homo sapiens) (UniProt Q13882); conditions: at 1 µM

Row | Structure (SMILES) | residual activity [1] | residual activity [2] [%] | residual activity [3] [%] | residual activity [4] [%] | residual activity [5] [%] | residual activity [6] [%] | residual activity [7] [%] | residual activity [8] [%] | residual activity [9] [%] | residual activity [10] [%] | residual activity [11] [%] | residual activity [12] [%] | residual activity [13] [%] | residual activity [14] [%] | residual activity [15] [%] | residual activity [16] [%] | residual activity [17] [%] | residual activity [18] [%] | residual activity [19] [%] | residual activity [20] [%]
1 | CC(C)[C@H](CO)Nc1nc(Nc2cccc(Cl)c2)c2ncn(C(C)C)c2n1 | 101% (inactive) | 96 | 62 | 14 | 22 | 1 | 72 | 72 | 17 | 96 | 78 | 90 | 31 | 92 | 56 | 17 | 38 | 2 |  | 
2 | O=[N+]([O-])/C=C/c1ccc2c(c1)OCO2 | 93% (inactive) | 90 | 96 | 86 | 104 | 92 | 109 | 108 | 90 | 102 | 77 | 69 | 81 | 105 | 96 | 102 | 120 | 96 | 99 | 113
3 | N/C(=N\[N+](=O)[O-])N/N=C\c1ccc(-c2cccc([N+](=O)[O-])c2)o1 |  | 86 |  |  | 96 | 83 |  | 80 | 53 | 97 | 88 | 94 | 93 | 96 |  |  | 98 | 89 |  | 97
4 | O=C1Nc2ccc3ncsc3c2/C1=C/c1c[nH]cn1 | 86% (inactive) | 7 | 66 | 20 | 82 | 33 | -2 | 2 | 0 | 18 | -1 | 26 | 8 | 34 | 88 | 47 | 44 | 5 | 0 | 66
5 | O=c1[nH]c2ccccc2n1C1CCN(Cc2ccc(-c3nc4cc5[nH]cnc5cc4nc3-c3ccccc3)cc2)CC1 | 109% (inactive) | 96 | 114 | 137 | 117 | 89 | 92 | 116 | 77 | 108 | 86 | 77 | 64 | 79 | 91 | 76 | 94 | 50 | 70 | 110
6 | c1cc(-c2cnn3cc(-c4ccc(OCCN5CCCCC5)cc4)cnc23)ccn1 |  | 84 | 4 | -4 | 12 | 1 | 48 | 18 | 2 | 35 | 4 | 76 | 24 | 7 | 69 | 23 | 25 | 4 | 64 | 53
7 | CCc1nc(-c2ccc(OC)cc2)[nH]c1-c1ccncc1 | 105% (inactive) |  |  |  | 104 | 75 |  | 67 | 62 | 103 |  |  |  | 108 | 100 | 105 | 112 | 79 |  | 110
8 | O=C1NC(=O)c2c1c1c3ccccc3n3c1c1c2c2ccccc2n1C1CCC3O1 |  | 60 |  |  |  |  | 88 | 2 | 4 |  |  | 91 | 87 |  | 22 | 27 |  |  | 95 | 
9 | O=C1c2ccccc2-c2nc3nnnn3nc21 | 113% (inactive) | 143 | 107 | 112 |  | 113 |  |  |  |  |  | 81 | 42 |  |  |  | 79 | 47 | 71 | 
